Experiments:
Assay in all cases: DAPPL (digital affinity profiling via proximity ligation, sequencing); 10 mM Tris-HCl pH 7.5, 50 mM NaCl, 1 mM DTT, 4% glycerol, room temperature, 30 min; GST-TFs on glutathione beads, 16-mer random dsDNA library, 0.1% formaldehyde crosslink after washing; high values mean tight binding
[1] = molecular target: T1, FLI1 (Homo sapiens, UniProt Q01543 1-452); settings: protein: recombinant; tags: N-terminal GST; dsDNA, one strand shown
T1 sequence: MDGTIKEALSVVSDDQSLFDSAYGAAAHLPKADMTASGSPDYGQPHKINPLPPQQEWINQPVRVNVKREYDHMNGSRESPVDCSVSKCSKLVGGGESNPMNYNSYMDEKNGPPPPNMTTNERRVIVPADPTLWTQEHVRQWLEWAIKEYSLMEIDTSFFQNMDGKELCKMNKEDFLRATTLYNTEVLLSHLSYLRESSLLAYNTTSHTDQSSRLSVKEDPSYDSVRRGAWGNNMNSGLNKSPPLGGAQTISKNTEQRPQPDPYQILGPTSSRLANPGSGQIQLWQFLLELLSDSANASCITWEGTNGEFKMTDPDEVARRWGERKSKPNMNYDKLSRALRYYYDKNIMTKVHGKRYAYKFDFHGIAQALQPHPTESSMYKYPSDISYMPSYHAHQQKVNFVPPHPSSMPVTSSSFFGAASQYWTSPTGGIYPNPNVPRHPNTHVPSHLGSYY
In short: (§1)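 A tag-only sample was pooled with DNA-barcoded human transcription factors that had been expressed in yeast as GST fusions and captured on glutathione beads. The pools were incubated for 30 min at room temperature with 200 nmole of a random double-stranded 16-mer DNA library in Tris/NaCl/DTT/glycerol buffer, then washed, crosslinked with 0.1% formaldehyde, proximity-ligated (BsaI/T4 ligase, 1 h, 37 °C), PCR-amplified and sequenced on an Illumina NextSeq500. Binding signal is each hexamer's read frequency for a factor divided by its frequency for the tag-only sample.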

[2] = molecular target: T2, ELK1 (Homo sapiens, UniProt P19419 1-428); settings: protein: recombinant; tags: N-terminal GST; dsDNA, one strand shown
T2 sequence: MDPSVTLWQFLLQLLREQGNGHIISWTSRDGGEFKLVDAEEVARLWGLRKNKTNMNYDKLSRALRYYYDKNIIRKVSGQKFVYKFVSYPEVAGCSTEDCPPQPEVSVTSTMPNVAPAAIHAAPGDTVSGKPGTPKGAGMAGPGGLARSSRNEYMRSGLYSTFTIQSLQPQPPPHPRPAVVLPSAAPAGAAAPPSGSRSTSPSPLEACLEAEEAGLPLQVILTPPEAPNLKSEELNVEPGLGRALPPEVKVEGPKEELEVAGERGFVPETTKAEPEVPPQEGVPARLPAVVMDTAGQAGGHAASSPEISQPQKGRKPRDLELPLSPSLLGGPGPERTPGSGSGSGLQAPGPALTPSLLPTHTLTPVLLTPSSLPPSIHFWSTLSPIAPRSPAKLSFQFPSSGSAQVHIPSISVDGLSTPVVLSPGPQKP
In short: as §1

[3] = molecular target: T3, GABPA (Homo sapiens, UniProt Q06546 1-454); settings: protein: recombinant; tags: N-terminal GST; dsDNA, one strand shown
T3 sequence: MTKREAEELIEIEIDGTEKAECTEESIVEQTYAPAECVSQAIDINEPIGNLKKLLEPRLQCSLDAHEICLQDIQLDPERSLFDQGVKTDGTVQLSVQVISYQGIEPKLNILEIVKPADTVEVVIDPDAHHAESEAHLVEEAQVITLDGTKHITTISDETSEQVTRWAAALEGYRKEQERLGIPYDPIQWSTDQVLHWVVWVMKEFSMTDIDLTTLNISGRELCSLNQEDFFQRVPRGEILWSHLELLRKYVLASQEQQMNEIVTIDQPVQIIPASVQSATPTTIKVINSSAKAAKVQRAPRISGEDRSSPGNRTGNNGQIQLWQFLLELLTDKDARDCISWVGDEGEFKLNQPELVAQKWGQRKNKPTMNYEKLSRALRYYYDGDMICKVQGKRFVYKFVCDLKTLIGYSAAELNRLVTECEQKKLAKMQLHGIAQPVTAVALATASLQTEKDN
In short: as §1

[4] = molecular target: T4, ERG (Homo sapiens, UniProt P11308 1-479); settings: protein: recombinant; tags: N-terminal GST; dsDNA, one strand shown
T4 sequence: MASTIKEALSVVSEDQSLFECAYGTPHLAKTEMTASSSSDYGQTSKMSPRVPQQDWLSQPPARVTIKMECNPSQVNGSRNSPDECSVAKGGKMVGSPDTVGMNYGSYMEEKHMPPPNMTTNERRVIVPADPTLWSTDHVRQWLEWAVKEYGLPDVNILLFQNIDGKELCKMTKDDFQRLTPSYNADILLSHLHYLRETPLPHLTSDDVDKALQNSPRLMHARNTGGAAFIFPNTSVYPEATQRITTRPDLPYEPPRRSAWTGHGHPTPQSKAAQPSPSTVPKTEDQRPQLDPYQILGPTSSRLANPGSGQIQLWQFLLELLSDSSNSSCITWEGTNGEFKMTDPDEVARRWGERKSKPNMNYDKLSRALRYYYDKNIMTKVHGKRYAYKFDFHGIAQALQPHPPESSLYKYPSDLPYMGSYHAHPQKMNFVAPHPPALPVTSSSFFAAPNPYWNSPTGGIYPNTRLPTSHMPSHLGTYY
In short: as §1

[5] = molecular target: ELF1 (Homo sapiens, UniProt P32519 1-619); settings: protein: recombinant; tags: N-terminal GST; dsDNA, one strand shown
Sequence of ELF1 (P32519 whole entry): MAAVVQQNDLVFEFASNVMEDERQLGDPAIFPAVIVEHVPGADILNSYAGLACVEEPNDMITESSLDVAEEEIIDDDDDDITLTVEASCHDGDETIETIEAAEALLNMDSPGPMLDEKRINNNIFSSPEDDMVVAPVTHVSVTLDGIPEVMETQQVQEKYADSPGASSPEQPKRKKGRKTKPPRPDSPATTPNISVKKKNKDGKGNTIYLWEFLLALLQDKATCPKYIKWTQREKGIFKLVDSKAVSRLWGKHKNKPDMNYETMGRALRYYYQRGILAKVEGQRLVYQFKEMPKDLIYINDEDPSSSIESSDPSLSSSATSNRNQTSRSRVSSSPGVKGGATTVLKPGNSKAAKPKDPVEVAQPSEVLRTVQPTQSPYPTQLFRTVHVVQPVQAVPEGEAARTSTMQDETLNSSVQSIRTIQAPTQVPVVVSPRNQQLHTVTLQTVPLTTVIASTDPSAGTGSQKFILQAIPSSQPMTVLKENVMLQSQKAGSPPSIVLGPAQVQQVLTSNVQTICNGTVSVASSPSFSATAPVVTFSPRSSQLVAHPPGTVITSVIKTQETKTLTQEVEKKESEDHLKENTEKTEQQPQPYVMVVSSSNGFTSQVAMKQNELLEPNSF
In short: as §1

[6] = molecular target: T5, EHF (Homo sapiens, UniProt Q9NZC4 1-300); settings: protein: recombinant; tags: N-terminal GST; dsDNA, one strand shown
T5 sequence: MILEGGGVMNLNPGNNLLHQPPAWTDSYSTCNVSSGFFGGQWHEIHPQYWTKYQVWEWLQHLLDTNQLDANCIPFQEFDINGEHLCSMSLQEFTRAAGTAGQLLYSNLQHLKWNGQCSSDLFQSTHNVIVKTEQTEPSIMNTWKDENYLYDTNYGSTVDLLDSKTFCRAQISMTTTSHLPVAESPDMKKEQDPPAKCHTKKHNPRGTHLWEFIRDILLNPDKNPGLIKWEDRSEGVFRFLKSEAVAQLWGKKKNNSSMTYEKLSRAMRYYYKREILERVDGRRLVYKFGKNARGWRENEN
In short: as §1

[7] = molecular target: SPI1 (Homo sapiens, UniProt P17947 1-270); settings: protein: recombinant; tags: N-terminal GST; dsDNA, one strand shown
In short: as §1

[8] = molecular target: SPIB (Homo sapiens, UniProt Q01892 1-262); settings: protein: recombinant; tags: N-terminal GST; dsDNA, one strand shown
Sequence of SPIB (Q01892 whole entry): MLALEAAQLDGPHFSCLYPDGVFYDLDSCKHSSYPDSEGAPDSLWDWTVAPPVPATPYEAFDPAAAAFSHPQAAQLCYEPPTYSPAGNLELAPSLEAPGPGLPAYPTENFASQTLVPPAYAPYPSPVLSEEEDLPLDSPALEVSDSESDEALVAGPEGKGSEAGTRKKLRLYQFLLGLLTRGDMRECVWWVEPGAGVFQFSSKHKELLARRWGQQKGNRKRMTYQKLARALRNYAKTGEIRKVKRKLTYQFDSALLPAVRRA
In short: as §1

[9] = molecular target: T6, ELK3 (Homo sapiens, UniProt P41970 1-407); settings: protein: recombinant; tags: N-terminal GST; dsDNA, one strand shown
T6 sequence: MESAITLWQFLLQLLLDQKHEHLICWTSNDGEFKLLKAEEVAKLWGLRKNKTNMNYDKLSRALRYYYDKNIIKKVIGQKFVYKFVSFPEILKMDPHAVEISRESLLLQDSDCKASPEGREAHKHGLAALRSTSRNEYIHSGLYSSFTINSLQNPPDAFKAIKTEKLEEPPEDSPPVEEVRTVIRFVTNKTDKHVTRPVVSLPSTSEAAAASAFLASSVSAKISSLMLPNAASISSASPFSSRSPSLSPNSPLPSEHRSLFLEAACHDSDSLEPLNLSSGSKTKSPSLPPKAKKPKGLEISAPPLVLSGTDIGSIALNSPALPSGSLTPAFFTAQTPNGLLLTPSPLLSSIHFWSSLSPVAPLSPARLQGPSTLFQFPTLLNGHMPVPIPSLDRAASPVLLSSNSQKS
In short: as §1

[10] = molecular target: T7, FEV (Homo sapiens, UniProt Q99581 1-238); settings: protein: recombinant; tags: N-terminal GST; dsDNA, one strand shown
T7 sequence: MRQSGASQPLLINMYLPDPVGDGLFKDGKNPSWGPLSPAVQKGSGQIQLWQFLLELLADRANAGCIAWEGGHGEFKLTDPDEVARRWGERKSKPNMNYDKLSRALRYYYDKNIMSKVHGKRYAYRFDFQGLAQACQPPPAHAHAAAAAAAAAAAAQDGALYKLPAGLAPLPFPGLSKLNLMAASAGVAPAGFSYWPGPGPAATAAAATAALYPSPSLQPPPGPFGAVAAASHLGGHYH
In short: as §1

[11] = molecular target: ETV5 (Homo sapiens, UniProt P41161 1-510); settings: protein: recombinant; tags: N-terminal GST; dsDNA, one strand shown
Sequence of ETV5 (P41161 whole entry): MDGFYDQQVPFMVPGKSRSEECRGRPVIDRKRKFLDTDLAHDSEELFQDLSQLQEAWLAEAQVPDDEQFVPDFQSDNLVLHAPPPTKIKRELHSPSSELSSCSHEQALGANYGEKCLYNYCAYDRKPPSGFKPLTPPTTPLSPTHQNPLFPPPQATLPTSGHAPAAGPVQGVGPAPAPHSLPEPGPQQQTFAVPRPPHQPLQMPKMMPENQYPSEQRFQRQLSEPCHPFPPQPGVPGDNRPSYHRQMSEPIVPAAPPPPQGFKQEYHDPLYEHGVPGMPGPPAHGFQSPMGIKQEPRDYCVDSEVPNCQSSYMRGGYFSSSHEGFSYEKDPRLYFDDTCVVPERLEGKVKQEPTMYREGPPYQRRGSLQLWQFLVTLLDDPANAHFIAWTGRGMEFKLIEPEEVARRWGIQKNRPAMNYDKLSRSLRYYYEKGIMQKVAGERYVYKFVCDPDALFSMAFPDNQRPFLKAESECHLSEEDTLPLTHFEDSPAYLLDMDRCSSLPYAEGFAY
In short: as §1

[12] = molecular target: HSF1 (Homo sapiens, UniProt Q00613 1-529); settings: protein: recombinant; tags: N-terminal GST; chain copies: 3; dsDNA, one strand shown
Sequence of HSF1 (Q00613 whole entry): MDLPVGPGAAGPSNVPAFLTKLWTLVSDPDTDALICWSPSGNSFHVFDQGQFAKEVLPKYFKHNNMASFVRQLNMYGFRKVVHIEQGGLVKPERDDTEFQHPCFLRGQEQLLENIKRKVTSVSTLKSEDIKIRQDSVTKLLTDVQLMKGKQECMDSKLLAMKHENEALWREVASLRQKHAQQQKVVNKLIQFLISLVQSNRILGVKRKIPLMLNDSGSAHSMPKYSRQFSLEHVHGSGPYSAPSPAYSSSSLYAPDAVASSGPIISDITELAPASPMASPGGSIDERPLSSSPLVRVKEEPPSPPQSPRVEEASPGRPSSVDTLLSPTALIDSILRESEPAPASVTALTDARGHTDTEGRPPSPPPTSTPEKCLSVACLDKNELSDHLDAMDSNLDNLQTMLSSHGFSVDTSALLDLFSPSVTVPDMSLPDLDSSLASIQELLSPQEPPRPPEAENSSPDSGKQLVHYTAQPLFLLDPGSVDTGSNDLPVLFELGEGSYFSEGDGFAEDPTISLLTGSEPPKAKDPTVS
In short: as §1

[13] = molecular target: T8, SPIC (Homo sapiens, UniProt Q8N5J4 1-248); settings: protein: recombinant; tags: N-terminal GST; dsDNA, one strand shown
T8 sequence: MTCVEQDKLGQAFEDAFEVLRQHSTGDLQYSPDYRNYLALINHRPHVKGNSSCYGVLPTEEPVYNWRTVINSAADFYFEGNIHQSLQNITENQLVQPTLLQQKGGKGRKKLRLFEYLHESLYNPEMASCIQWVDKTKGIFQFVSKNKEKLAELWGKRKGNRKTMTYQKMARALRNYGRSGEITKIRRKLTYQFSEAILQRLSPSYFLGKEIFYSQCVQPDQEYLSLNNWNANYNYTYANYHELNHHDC
In short: as §1

[14] = molecular target: ELF4 (Homo sapiens, UniProt Q99607 1-663); settings: protein: recombinant; tags: N-terminal GST; dsDNA, one strand shown
Sequence of ELF4 (Q99607 whole entry): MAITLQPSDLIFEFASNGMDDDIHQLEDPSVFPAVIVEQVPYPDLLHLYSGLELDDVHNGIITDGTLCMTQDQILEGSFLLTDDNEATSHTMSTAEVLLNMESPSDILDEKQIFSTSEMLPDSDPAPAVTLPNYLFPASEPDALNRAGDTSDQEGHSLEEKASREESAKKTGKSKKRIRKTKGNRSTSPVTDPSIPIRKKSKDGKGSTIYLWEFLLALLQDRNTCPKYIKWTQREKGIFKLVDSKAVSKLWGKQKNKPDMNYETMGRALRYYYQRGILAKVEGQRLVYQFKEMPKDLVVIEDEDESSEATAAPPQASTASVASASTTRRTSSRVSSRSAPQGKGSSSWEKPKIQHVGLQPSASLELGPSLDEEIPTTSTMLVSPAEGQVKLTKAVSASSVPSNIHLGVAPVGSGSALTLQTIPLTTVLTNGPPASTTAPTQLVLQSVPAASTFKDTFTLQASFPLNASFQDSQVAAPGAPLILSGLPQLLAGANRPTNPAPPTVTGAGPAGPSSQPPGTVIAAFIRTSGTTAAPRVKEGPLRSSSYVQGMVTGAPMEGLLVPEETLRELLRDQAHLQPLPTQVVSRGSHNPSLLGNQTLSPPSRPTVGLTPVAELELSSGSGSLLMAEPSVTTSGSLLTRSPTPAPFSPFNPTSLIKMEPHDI
In short: as §1

[15] = molecular target: T9, ELK4 (Homo sapiens, UniProt P28324-2 1-405); settings: protein: recombinant; tags: N-terminal GST; dsDNA, one strand shown
T9 sequence: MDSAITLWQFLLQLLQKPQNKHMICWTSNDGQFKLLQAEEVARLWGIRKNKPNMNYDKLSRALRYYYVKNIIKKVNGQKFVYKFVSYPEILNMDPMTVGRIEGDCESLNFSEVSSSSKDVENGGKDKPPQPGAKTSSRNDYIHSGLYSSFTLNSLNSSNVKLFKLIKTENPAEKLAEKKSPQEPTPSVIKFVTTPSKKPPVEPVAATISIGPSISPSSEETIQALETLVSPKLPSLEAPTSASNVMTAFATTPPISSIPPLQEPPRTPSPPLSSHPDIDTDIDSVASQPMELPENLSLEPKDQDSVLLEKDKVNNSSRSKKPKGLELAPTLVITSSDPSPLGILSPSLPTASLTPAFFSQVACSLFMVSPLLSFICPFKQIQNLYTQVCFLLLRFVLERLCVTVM
In short: as §1

[16] = molecular target: T10, ETV2 (Homo sapiens, UniProt O00321 1-342); settings: protein: recombinant; tags: N-terminal GST; dsDNA, one strand shown
T10 sequence: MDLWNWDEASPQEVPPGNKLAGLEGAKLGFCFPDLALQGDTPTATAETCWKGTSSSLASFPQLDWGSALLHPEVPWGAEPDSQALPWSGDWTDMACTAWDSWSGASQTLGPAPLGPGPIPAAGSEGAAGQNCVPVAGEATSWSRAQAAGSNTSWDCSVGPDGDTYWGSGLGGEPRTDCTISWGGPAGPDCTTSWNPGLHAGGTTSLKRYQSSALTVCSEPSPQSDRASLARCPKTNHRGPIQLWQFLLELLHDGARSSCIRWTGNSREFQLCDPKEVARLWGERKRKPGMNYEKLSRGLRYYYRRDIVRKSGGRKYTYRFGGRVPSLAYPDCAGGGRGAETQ
In short: as §1

[17] = molecular target: T11, ELF3 (Homo sapiens, UniProt P78545 1-371); settings: protein: recombinant; tags: N-terminal GST; dsDNA, one strand shown
T11 sequence: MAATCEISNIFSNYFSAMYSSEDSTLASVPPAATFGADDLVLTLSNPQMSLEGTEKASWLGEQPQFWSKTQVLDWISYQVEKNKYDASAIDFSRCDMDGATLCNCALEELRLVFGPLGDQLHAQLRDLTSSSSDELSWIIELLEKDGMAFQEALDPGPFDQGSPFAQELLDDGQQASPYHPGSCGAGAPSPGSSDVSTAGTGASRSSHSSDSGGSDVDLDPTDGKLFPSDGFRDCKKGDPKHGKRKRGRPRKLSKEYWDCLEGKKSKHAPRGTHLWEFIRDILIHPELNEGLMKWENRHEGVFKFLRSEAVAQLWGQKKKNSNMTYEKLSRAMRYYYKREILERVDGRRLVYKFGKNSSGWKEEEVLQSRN
In short: as §1

[18] = molecular target: CRX (Homo sapiens, UniProt O43186 1-299); settings: protein: recombinant; tags: N-terminal GST; dsDNA, one strand shown
Sequence of CRX (O43186 whole entry): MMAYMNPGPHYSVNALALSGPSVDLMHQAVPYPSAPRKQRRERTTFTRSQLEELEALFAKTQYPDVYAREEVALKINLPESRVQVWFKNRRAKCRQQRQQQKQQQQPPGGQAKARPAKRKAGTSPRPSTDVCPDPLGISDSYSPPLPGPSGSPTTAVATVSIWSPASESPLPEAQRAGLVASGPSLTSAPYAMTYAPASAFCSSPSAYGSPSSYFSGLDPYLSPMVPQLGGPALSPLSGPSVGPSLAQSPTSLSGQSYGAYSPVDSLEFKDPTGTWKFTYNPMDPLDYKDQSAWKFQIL
In short: as §1

[19] = molecular target: ETV1 (Homo sapiens, UniProt P50549 1-477); settings: protein: recombinant; tags: N-terminal GST; dsDNA, one strand shown
Sequence of ETV1 (P50549 whole entry): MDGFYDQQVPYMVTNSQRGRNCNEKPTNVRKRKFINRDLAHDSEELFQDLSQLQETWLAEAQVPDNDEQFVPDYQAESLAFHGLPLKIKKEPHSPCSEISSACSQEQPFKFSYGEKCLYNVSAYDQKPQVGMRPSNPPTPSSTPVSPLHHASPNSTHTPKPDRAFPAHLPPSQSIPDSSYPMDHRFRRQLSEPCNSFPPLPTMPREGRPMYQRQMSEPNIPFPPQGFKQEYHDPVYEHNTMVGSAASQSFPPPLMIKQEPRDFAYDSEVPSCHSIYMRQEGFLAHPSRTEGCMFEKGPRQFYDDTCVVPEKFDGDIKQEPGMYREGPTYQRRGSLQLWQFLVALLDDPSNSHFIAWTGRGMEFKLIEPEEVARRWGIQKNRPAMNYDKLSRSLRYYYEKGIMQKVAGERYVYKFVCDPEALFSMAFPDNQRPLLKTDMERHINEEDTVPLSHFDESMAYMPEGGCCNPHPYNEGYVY
In short: as §1

Sequence: CTGTAC
- binding signal [1]: 1.28 fold enrichment (6-mer frequency, TF over GST control)
- binding signal [2]: 1.31 fold enrichment (6-mer frequency, TF over GST control)
- binding signal [3]: 1.23 fold enrichment (6-mer frequency, TF over GST control)
- binding signal [4]: 1.39 fold enrichment (6-mer frequency, TF over GST control)
- binding signal [5]: 1.38 fold enrichment (6-mer frequency, TF over GST control)
- binding signal [6]: 1.33 fold enrichment (6-mer frequency, TF over GST control)
- binding signal [7]: 1.4 fold enrichment (6-mer frequency, TF over GST control)
- binding signal [8]: 1.3 fold enrichment (6-mer frequency, TF over GST control)
- binding signal [9]: 1.24 fold enrichment (6-mer frequency, TF over GST control)
- binding signal [10]: 1.44 fold enrichment (6-mer frequency, TF over GST control)
- binding signal [11]: 1.34 fold enrichment (6-mer frequency, TF over GST control)
- binding signal [12]: 1.02 fold enrichment (6-mer frequency, TF over GST control)
- binding signal [13]: 1.41 fold enrichment (6-mer frequency, TF over GST control)
- binding signal [14]: 1.33 fold enrichment (6-mer frequency, TF over GST control)
- binding signal [15]: 1.43 fold enrichment (6-mer frequency, TF over GST control)
- binding signal [16]: 1.39 fold enrichment (6-mer frequency, TF over GST control)
- binding signal [17]: 1.26 fold enrichment (6-mer frequency, TF over GST control)
- binding signal [18]: 1.06 fold enrichment (6-mer frequency, TF over GST control)
- binding signal [19]: 1.42 fold enrichment (6-mer frequency, TF over GST control)

Source: PMC7862700, “An all-to-all approach to the identification of sequence-specific readers for epigenetic DNA modifications on cytosine”
